Results taken from PubChem BioAssay AID652197 (Broad Institute, 2013).
Values joined by “and” are separate entries in the source; they are usually repeats but may differ in a detail not shown here. Equal values may be shown once. Among all 340,000 compounds or so, about 500 (0.15%) were called active. The sample holds actives, similar compounds and a random draw of the others, so the mix is not that of the screen. Values without a mark were called inactive.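 Rule for the calls: active = mean replicate inhibition of at least 30%, or all replicates individually reaching that 30% level; inactive = mean below 30% and not every replicate reaching it.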

The compounds below were run against Endoplasmic reticulum aminopeptidase 1 (Homo sapiens) (UniProt Q9NZ08) (assay: human ERAP1 aminopeptidase inhibitors, primary screen, biochemical, single point, plate reader (AID 652197;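 note: 0% = neutral control wells and 100% = L-leucinethiol positive control wells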)). Settings: recombinant ERAP1, Leu-AMC fluorescence, 60 min; at 10.7 µM; active compounds read high.
Endoplasmic reticulum aminopeptidase 1 (Homo sapiens), sequence (Q9NZ08 whole entry, looked up): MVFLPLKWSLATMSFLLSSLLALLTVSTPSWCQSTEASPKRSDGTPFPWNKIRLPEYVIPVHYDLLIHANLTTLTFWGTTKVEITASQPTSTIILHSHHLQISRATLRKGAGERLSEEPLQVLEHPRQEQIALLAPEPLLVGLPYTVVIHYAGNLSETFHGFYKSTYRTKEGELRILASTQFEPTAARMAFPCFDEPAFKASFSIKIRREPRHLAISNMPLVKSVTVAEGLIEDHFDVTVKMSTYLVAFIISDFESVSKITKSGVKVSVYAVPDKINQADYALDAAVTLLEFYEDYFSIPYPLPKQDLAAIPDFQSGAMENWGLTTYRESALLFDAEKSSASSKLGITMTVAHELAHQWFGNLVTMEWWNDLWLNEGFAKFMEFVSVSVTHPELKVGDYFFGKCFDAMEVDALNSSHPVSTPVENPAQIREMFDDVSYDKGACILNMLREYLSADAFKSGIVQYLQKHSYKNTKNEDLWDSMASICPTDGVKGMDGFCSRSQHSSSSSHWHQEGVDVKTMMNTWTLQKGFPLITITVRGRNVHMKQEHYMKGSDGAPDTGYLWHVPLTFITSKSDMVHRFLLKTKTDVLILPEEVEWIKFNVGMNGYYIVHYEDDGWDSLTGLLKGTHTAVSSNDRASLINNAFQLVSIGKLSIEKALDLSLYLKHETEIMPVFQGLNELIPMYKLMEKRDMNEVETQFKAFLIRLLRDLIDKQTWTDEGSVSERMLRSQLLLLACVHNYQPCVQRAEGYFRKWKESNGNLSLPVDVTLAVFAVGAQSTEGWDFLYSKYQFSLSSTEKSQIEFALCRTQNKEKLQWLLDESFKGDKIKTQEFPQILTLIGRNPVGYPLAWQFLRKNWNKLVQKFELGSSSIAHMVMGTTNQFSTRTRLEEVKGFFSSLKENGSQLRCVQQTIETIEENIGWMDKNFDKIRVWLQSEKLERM
For `CO[C@@H](CN(C)S(=O)(=O)c1ccccc1)[C@H](C)CN(Cc1ccccc1Cl)[C@H](C)CO`, the inhibition was -0.894%.
With `COC(=O)C[C@@H]1CC[C@H]2[C@H](COc3ccc(NC(=O)c4ccccc4F)cc3C(=O)N2C)O1` the inhibition was 0.852%.
Compound `C[C@@H]1CCCCO[C@@H](CN(C)S(=O)(=O)c2cccs2)[C@H](C)CN([C@H](C)CO)C(=O)c2cc(NC(=O)CCCN(C)C)ccc2O1` has an inhibition of 0.521%.
With `COC(=O)C[C@H]1C[C@H]2c3cc(NC(=O)Nc4ccccc4F)ccc3O[C@H]2[C@H](CO)O1` the inhibition was -1.68%.
`O=C1CN(C(=O)CN2C(=O)NC3(CCCCC3)C2=O)c2ccccc2N1` was tested, and the inhibition was -1.69%.
`CO[C@@H]1CN(C)C(=O)c2cc(NC(=O)C3CCOCC3)ccc2OC[C@H](C)N(Cc2cccnc2)C[C@H]1C` gave an inhibition of 0.791%.
Compound `C/C=C/c1ccc2c(c1)O[C@H](CN(C)Cc1cccc(F)c1)[C@H](C)CN([C@H](C)CO)S2(=O)=O` has an inhibition of 3.38%.
In the case of `C/C=C/c1ccc(C2[C@H]3CNC[C@@H]2N3C(=O)Nc2cc(F)ccc2F)cc1` (stereo partly drawn), the inhibition is reported as 0.659% and 1.15%.
Work on `C[C@@H]1CN([C@H](C)CO)C(=O)c2cc(NC(=O)c3ccncc3)ccc2O[C@@H](C)CCCCO[C@@H]1CN(C)CC1CC1` yielded an inhibition of -0.674%.
In the case of `COc1cccc(-c2ccc([C@@H]3[C@@H](CO)N4C(=O)CN(C(=O)C5CCCCC5)C[C@H]34)cc2)c1`, the inhibition is reported as -0.992%.
In the case of `NCC[C@H]1CC[C@H](NC(=O)C2CC2)[C@@H](CO)O1`, the inhibition is reported as 2.22%.
`CN1C(=O)c2cc(NS(=O)(=O)CC(F)(F)F)ccc2OC[C@H]2O[C@@H](CC(=O)NCc3ccc(Cl)c(Cl)c3)CC[C@@H]21` showed an inhibition of -2.14%.
Compound `O=C(NCC1CC1)[C@@H]1[C@@H](CO)[C@@H]2Cn3c(ccc(C4=CCCC4)c3=O)[C@H]1N2CCC(F)(F)F` has an inhibition of 6.29%.
`C[C@@H]1CN([C@@H](C)CO)C(=O)c2c(c3ccccc3n2C)-c2ccccc2CO[C@@H]1CN(C)Cc1ccc2c(c1)OCCN2C` gave an inhibition of 2.84%.
`CO[C@@H]1CN(C)C(=O)c2cc(NC(=O)NC3CCCC3)ccc2OC[C@H](C)NC[C@H]1C` showed an inhibition of 1.04%.
Compound `Cc1nc(N2[C@H](CO)[C@H](c3ccccc3)[C@H]2CNCC2CCC2)sc1C` has an inhibition of 2.07%.
In the case of `C/C(Cc1ccccc1)=N\NC(=O)CNC(=O)c1cccc(Br)c1`, the inhibition is reported as 7.75%.
In the case of `CO[C@@H]1CC[C@@H]2CCOc3c(C#N)cccc3C(=O)N(C)C[C@H](C)C(=O)N(C)C[C@H]1O2`, the inhibition is reported as 0.999%.
Compound `CC(C)c1cn(CC[C@@H]2CC[C@@H](NC(=O)C3CC3)[C@H](CO)O2)nn1` has an inhibition of -4.66%.
Compound `O=C(Nc1ccccc1F)N1CC(=O)N2[C@H](C1)[C@@H](c1ccc(C#CC3CC3)cc1)[C@@H]2CO` has an inhibition of -0.691%.
`COC(=O)/C=C\C(=O)Nc1cccc([N+](=O)[O-])c1` was tested, and the inhibition was 33.8% (active).
Work on `O=C(Nc1cccc(F)c1)N1CC(=O)N2[C@H](C1)[C@H](c1ccc(-c3ccccc3F)cc1)[C@@H]2CO` yielded an inhibition of 0.092%.
With `Cc1ccc2nc3c(cc(C(=O)NCCc4ccccc4)c(=N)n3CC3CCCO3)c(=O)n2c1` (stereo not drawn) the inhibition was -79.5%.
`O=C(Nc1ccccc1F)N1CC(=O)N2[C@H](CO)[C@H](c3ccc(C#CC4CC4)cc3)[C@@H]2C1` was tested, and the inhibition was -1.09%.
`CCCNC(=O)C[C@H]1C[C@H]2c3cc(NC(=O)COC)ccc3O[C@H]2[C@H](CO)O1` showed an inhibition of 0.774%.
Compound `COc1ccc(NC(=O)Nc2ccc3c(c2)C(=O)N([C@@H](C)CO)C[C@@H](C)[C@H](CN(C)S(=O)(=O)c2cccs2)O3)cc1` has an inhibition of 2.02%.
In the case of `O=C(C[C@H]1C[C@@H]2c3cc(NS(=O)(=O)c4ccc(F)cc4)ccc3O[C@@H]2[C@H](CO)O1)NCc1cccc(F)c1`, the inhibition is reported as -2.83%.
`Nc1nc2c(ncn2[C@@H]2O[C@H](C(=O)N[C@H](Cc3ccccc3)C(=O)NCC3CCCCC3)[C@@H](O)[C@H]2O)c(=O)[nH]1` was tested, and the inhibition was 2.44%.
`O=C(Nc1cccc([N+](=O)[O-])c1)Nn1cnnc1` showed an inhibition of -4.32%.
Work on `C/C=C/c1ccc2c(c1)[C@H]1[C@H](CCN1S(=O)(=O)c1cn(C)cn1)[C@H](CO)N2` yielded an inhibition of -3.06%.
Compound `O=C(C[C@@H]1CC[C@H](NC(=O)NC2CCCCC2)[C@H](CO)O1)NCc1ccc(F)cc1` has an inhibition of 0.011%.
With `C[C@@H]1CN([C@@H](C)CO)C(=O)c2cc(NC(=O)C3CCCCC3)ccc2O[C@@H](C)CCCCO[C@H]1CN(C)C(=O)CCC(F)(F)F` the inhibition was -1.11%.
`CN1CCCc2nc(-c3ccccc3)ccc21` showed an inhibition of 0.84%.
In the case of `N#Cc1c(N2CCCCC2)nc(N)c2c(N)nc(SCC(=O)O)cc12`, the inhibition is reported as 46.5% (active).
`O=C(Nc1ccccc1F)N1CC(=O)N2[C@@H](CO)[C@H](c3ccc(C#CC4CCCC4)cc3)[C@@H]2C1` was tested, and the inhibition was -1.61%.
`O=C(NCCCNCc1ccccc1)c1ccc(/C=N/O)nc1` gave an inhibition of 4.32%.
`C[C@H](CO)N1C[C@H](C)[C@H](CN(C)C(=O)c2ccccc2)OCCCC[C@H](C)Oc2ccc(N(C)C)cc2C1=O` showed an inhibition of 1.85%.
In the case of `COc1ccc2c(c1)c(=Cc1ccc(N(C)C)cc1)c1cc(-c3ccccc3)[n+](C)n12`, the inhibition is reported as 48.3% (active).
With `C[N+](C)(C)CCNC(=O)c1cc[n+](Cc2ccccc2)c(/C=N/O)c1` the inhibition was 105% (active).
`COc1ccc(NC(=O)N(C)C[C@@H]2OCCCC[C@H](C)Oc3ccc(NS(=O)(=O)c4cccs4)cc3C(=O)N([C@@H](C)CO)C[C@@H]2C)cc1` showed an inhibition of -4.78%.
Work on `O=C(C[C@H]1CC[C@H]2[C@@H](COC[C@H](O)CN2S(=O)(=O)c2cccc(F)c2)O1)NC1CCC1` yielded an inhibition of -1.89%.
`Cc1c(C)c2c(OCC(=O)NCCCO)cc3c(c2oc1=O)CCC(C)(C)O3` gave an inhibition of 1.62%.
Compound `O=C(Cc1ccccc1)N1CC[C@@H]2[C@H](CO)Nc3ccc(-c4ccccc4)cc3[C@@H]21` has an inhibition of 4.96%.
